For 19 molecules, growth inhibition, inhibition and outcome results are on record in PubChem BioAssay.

Unmarked numbers belong to inactive results. For some assays here: Entries with a potency or affinity are not part of this list. Activity calls are given as the source filed them. Unless noted, no rule for the calls is given here.

Test [1] in a line: antimalarial activity against Dd2 strain (AID 2302;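 active = growth inhibition above 50% at the single 2 µM test dose, taken to imply half-maximal potency below 2 µM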;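 also: 0% = DMSO untreated growth and 100% = chloroquine plus artemisinin killed control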). The settings on record: P. falciparum Dd2 in RBCs, LDH growth readout, 72 h; at 2 µM; active compounds read high.
Test [2] in a line: HepG2 cytotoxicity, primary screen, cytotoxicity control for P. falciparum antimalarial project, cell-based, ATP luminescence (AID 2303;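 active = inhibition above 50%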;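 also: 0% = DMSO wells and 100% = digitonin-killed cells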). The settings on record: HepG2 viability, 24-48 h, at 10 µM, active compounds read high.
The target in test [3] is L-lactate dehydrogenase (Plasmodium falciparum (isolate CDC / Honduras)) (UniProt Q27743). The test can be described thus: PfLDH activity inhibition – cell lysate, 3D7 strain, counter-screen for P. falciparum growth inhibition project (AID 2304).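 Also: 0% = vehicle and 100% = reference inhibitor.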 The settings on record: P. falciparum 3D7 crude extract, LDH APAD/NBT absorbance; at 2 µM; active compounds read high.
L-lactate dehydrogenase (Plasmodium falciparum (isolate CDC / Honduras)), sequence (Q27743 whole entry, looked up): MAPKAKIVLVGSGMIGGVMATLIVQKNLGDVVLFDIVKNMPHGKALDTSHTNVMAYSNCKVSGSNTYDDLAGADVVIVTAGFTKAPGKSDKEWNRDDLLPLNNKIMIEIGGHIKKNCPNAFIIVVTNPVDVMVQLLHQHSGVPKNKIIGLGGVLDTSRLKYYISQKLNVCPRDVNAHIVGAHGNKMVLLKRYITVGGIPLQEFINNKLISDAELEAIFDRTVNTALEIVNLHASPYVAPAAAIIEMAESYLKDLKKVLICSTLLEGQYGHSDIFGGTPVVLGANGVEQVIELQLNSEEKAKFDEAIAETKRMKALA
Test [4] in a line: inhibition of 3D7 malaria parasite growth – strain 3D7 (AID 2306).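 Also: 0% = DMSO wells and 100% = chloroquine plus artemisinin control wells.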 The settings on record: P. falciparum 3D7 erythrocytic growth, LDH absorbance, 72 h; at 2 µM; active compounds read high.
Test [5] concerns the target Calcium-dependent protein kinase 1 (Plasmodium falciparum (isolate 3D7)) (UniProt P62344). In words: PfCDPK1 kinase inhibitors, biochemical, TCAMS library (AID 1159585; cut-off not given, nearly all actives have IC50 up to about 0.98 µM;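 also: inhibitors leave more ATP so luminescence rises with inhibition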). Conditions: recombinant PfCDPK1, Kinase-Glo ATP depletion luminescence. For orientation: Kinase-Glo reads ATP consumption through a luciferase reaction.
The target of test [6] is Plasmodium falciparum protein kinase 6 (PK6, PF3D7_1337100) (UniProt Q8IDW1). In words: PfPK6 kinase inhibitors, biochemical, TCAMS library (AID 1159586). The settings on record: recombinant PfPK6, Kinase-Glo ATP depletion luminescence.
Plasmodium falciparum protein kinase 6 (PK6, PF3D7_1337100), sequence (Q8IDW1 1-305): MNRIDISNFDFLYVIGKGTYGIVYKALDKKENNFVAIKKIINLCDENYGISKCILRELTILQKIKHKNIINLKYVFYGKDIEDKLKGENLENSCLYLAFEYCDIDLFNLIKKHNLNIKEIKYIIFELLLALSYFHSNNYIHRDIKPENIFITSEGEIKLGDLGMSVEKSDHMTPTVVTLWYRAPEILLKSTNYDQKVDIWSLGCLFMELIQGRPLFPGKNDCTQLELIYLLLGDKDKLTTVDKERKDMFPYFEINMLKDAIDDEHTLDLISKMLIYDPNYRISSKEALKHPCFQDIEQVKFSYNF
In test [7] the target is Protein kinase 7 (PK7), Plasmodium falciparum 3D7 (PF3D7_0213400) (UniProt Q7YTF7). The test can be described thus: inhibition of Plasmodium PK7 catalytic activity – biochemical, TCAMS antimalarial set, Kinase-Glo luminescence (AID 1159587). Conditions: recombinant PfPK7, Kinase-Glo ATP depletion luminescence.
Protein kinase 7 (PK7), Plasmodium falciparum 3D7 (PF3D7_0213400), sequence (Q7YTF7 1-343): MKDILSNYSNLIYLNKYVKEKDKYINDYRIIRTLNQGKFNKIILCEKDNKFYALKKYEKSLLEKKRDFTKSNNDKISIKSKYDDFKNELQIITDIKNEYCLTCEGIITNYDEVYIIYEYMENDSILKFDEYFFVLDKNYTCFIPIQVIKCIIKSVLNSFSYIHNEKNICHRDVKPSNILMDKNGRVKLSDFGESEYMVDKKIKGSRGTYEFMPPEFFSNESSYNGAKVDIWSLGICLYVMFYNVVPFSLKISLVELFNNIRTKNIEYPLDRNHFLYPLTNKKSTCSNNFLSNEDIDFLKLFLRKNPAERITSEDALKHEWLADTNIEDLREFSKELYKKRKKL
Test [8] has as its target Calcium-dependent protein kinase 4 (Plasmodium falciparum (isolate 3D7)) (UniProt Q8IBS5). In words: PfCDPK4 kinase inhibitors, biochemical, TCAMS library (AID 1159588; cut-off not given, nearly all actives have IC50 up to about 0.91 µM). The settings on record: recombinant PfCDPK4, Kinase-Glo ATP depletion luminescence.

Calcium-dependent protein kinase 1 (Plasmodium falciparum (isolate 3D7)), sequence (P62344 whole entry, looked up): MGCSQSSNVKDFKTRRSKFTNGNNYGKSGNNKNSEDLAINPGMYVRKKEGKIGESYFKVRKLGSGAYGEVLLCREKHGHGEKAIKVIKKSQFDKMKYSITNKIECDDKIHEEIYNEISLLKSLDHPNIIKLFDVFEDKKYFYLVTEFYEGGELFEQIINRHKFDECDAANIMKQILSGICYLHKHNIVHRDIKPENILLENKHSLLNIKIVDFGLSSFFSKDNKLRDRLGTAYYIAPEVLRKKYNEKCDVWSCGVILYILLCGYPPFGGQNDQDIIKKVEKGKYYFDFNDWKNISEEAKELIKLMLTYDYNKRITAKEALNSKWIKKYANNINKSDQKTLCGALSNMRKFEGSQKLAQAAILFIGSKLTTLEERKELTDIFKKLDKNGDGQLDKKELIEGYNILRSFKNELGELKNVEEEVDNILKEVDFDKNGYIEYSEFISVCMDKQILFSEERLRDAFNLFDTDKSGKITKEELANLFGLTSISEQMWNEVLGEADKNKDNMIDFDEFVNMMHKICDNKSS
Calcium-dependent protein kinase 4 (Plasmodium falciparum (isolate 3D7)), sequence (Q8IBS5 whole entry, looked up): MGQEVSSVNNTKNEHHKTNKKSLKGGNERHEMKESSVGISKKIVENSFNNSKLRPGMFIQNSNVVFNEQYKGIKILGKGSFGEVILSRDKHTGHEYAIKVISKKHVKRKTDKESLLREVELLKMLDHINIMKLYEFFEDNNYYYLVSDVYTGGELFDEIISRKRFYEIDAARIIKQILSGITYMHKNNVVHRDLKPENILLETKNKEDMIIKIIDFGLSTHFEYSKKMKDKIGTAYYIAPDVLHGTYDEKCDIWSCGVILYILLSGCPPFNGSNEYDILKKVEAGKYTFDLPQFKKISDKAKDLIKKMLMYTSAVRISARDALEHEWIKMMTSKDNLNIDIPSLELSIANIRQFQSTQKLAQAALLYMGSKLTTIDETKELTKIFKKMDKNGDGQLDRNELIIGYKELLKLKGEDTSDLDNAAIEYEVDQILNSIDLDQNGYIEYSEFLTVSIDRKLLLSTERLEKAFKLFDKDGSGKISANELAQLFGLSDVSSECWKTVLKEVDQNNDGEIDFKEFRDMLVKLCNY

One may read the inhibition as the relative decrease from the control value, in per cent. For the molecule `O=[N+]([O-])c1ccc(CNCCCCCCNCc2ccc([N+](=O)[O-])c3ccccc23)c2ccccc12`, the growth inhibition in test [1] was 98% (active); in test [4], 102% (active). Also, the inhibition is 88% (active) in test [2] and 0% in test [3]. Besides, the outcome in test [5], in test [6], in test [7] and in test [8] was inactive.
Consider `CCN(CCO)CCc1cccc(Nc2nccc(-c3c(-c4ccc(NC(=O)N(CC)CC)cc4)nn4ccccc34)n2)c1`, for which the growth inhibition in test [1] was 95% (active); in test [4], 101% (active). Besides, the inhibition in test [2] is 46%; in test [3], 2%. Further, the outcome in test [5], in test [6], in test [7] and in test [8] was inactive.
Turning to `COc1ccc(-c2cc(C(=O)N[C@@H](Cc3ccccc3)C(=O)NCCN3CCCCC3)ccc2O)cc1`, the growth inhibition in test [1] was -3%; in test [4], 96% (active). Further, the inhibition in test [2] is -3%; in test [3], 1%. Further, the result in test [5], in test [6], in test [7] and in test [8] was inactive.
Turning to `COc1ccc2nccc([C@@H](O)CN3CCC(NCC(O)Cc4ccccc4)CC3)c2c1` (some centres not stated), the values for the growth inhibition in test [1] and in test [4] were 6% and 98% (active), respectively. The inhibition in test [2] was 5%; in test [3], -3%. Further, the result in test [5], in test [6], in test [7] and in test [8] was inactive.
For `CCCNCc1ccc(-c2ccc(CN(Cc3ccc4c(c3)OCO4)C(=O)[C@H]3CCCO3)cc2)nc1`, the growth inhibition in test [1] is 39%; in test [4], 90% (active). Besides, the inhibition in test [2] was 18%; in test [3], -3%. The outcome in test [5], in test [6], in test [7] and in test [8] was inactive.
In the case of `O=C1C2=C(Nc3ccccc3SC2c2ccccc2)c2ccccc21` (configuration not stated), the results for the growth inhibition in test [1] and in test [4] were 94% (active) and 86% (active), respectively. In addition, the values for the inhibition in test [2] and in test [3] were 5% and -7%, respectively. The result in test [5], in test [6], in test [7] and in test [8] was inactive.
For `CCCCCCC1(C)N=C(N)N=C(N)C1c1ccc(Cl)c(Cl)c1` (configuration not stated), the growth inhibition in test [1] was 43%; in test [4] it was 94% (active). Moreover, the inhibition in test [2] is 18%; in test [3], -9%. Further, the outcome in test [5], in test [6], in test [7] and in test [8] was inactive.
With `COc1ccc(NC(=O)c2ccc(C=Cc3ccc(C(F)(F)F)cc3)cc2)cc1N1CCN(C)CC1`, the growth inhibition in test [1] is 47%; in test [4] it was 99% (active). Besides, the inhibition in test [2] is 46%; in test [3], -6%. Further, the result in test [5], in test [6], in test [7] and in test [8] was inactive.
Turning to `COc1ccc2ncc(Cl)c(CCN3C[C@H](CNCc4ccc5c(n4)NC(=O)CS5)[C@H](O)C3)c2n1`, the growth inhibition in test [1] was 16%; in test [4], 94% (active). In addition, the inhibition was 2% in test [2] and 3% in test [3]. In addition, the outcome in test [5], in test [6], in test [7] and in test [8] was inactive.
Consider `COc1cc(Nc2nccc(N3CCC(NC(=O)C(C)c4ccc(Cl)cc4)C3)n2)cc(OC)c1OC` (configuration not stated), for which the growth inhibition in test [1] is 90% (active); in test [4], 97% (active). Further, the inhibition in test [2] is 2%; in test [3] it was -7%. Also, the outcome in test [5], in test [6], in test [7] and in test [8] was inactive.
Consider `Cc1cc(OC(C)C(=O)N2CCc3ccccc32)ccc1Cl` (configuration not stated), for which the values for the growth inhibition in test [1] and in test [4] were 54% (active) and 89% (active), respectively. The inhibition is 20% in test [2] and 6% in test [3]. Moreover, the result in test [5], in test [6], in test [7] and in test [8] was inactive.
Take `CCCNC(=O)CN1CN(c2ccccc2)C2(CCN(C(=O)c3ccc(C(C)(C)C)cc3)CC2)C1=O`: the values for the growth inhibition in test [1] and in test [4] were 98% (active) and 99% (active), respectively. In addition, the inhibition in test [2] and in test [3] was 0% each time. In addition, the outcome in test [5], in test [6], in test [7] and in test [8] was inactive.
For the molecule `COC(=O)CCn1c(C2CCN(CC3CCC(NC(=O)/C=C/c4ccc(Cl)c(Cl)c4)CC3)CC2)nc2ccccc21` (configuration not stated), the growth inhibition in test [1] is 10%; in test [4], 94% (active). For the same molecule, the inhibition was 14% in test [2] and -2% in test [3]. Also, the outcome in test [5], in test [6], in test [7] and in test [8] was inactive.
Regarding `CCCN1CCc2c(sc3nc(SCC(=O)Nc4ccc(C)cc4)n(-c4ccc(C)cc4)c(=O)c23)C1`, the growth inhibition in test [1] was 71% (active); in test [4], 92% (active). The results for the inhibition in test [2] and in test [3] were 0% and -5%, respectively. Besides, the outcome in test [5], in test [6], in test [7] and in test [8] was inactive.
As to `COc1ccc(CNCc2ccccc2)cc1-c1ccc(S(=O)(=O)NCCN2CCCC2)s1`, the growth inhibition in test [1] is 62% (active); in test [4], 101% (active). Moreover, the results for the inhibition in test [2] and in test [3] were 32% and 0%, respectively. Further, the outcome in test [5], in test [6], in test [7] and in test [8] was inactive.
As for `COc1ccc2nccc([C@@H](O)CN3CCC(NCc4cc5sccc5nc4C(F)(F)F)CC3)c2c1`, the growth inhibition in test [1] was 67% (active); in test [4] it was 89% (active). Besides, the inhibition in test [2] was 22%; in test [3], 4%. Moreover, the result in test [5], in test [6], in test [7] and in test [8] was inactive.
For `O=C(Nc1ccc2c(ccn2C2CCCN(Cc3cc(F)cc(F)c3F)CC2)c1)c1ccco1` (configuration not stated), the growth inhibition in test [1] was 94% (active); in test [4], 89% (active). The inhibition is 7% in test [2] and -1% in test [3]. The result in test [5], in test [6], in test [7] and in test [8] was inactive.
For `CCCCN(CCCC)CCCCCCNc1c2ccccc2nc2ccccc12`, the growth inhibition in test [1] is 87% (active); in test [4] it was 95% (active). For the same molecule, the inhibition is 49% in test [2] and 7% in test [3]. Besides, the outcome in test [5], in test [6], in test [7] and in test [8] was inactive.
As to `CCc1c[nH]c2c(N3CCCS3(=O)=O)cc(C(=O)N[C@@H](Cc3ccccc3)[C@H](O)CNC3CCCCC3)cc12`, the figures for the growth inhibition in test [1] and in test [4] were 89% (active) and 99% (active), respectively. Also, the inhibition is 6% in test [2] and -7% in test [3]. In addition, the result in test [5], in test [6], in test [7] and in test [8] was inactive.
